# From PubChem BioAssay
# The list is not random: actives were taken first. Their share in the collection is about 7.2%.
# NIH3T3 tox – Cytotoxic Profiling in NIH 3T3 Cell Line of Diverse Libraries Using Quantitative High-Throughput Screening | 4.3% of 94,000 active | NIH 3T3 viability, CellTiter-Glo ATP luminescence, 48-72 h | Potency, µM (doses to about 96.7 µM), actives largely listed as inhibitors | AID 1345082, 2018; further: nearly all actives have a fitted effect of over 55% in size
#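 Luminescent ATP readout (CellTiter-Glo, 10 min RT) after 48 or 72 hr compound exposure of NIH 3T3 cells seeded at 400 cells/well in 1536-well format; quantitative HTS.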
# Luciferase inh – Firefly luciferase inhibition profiling of diverse chemical library using quantitative high-throughput screening. Luciferin 4-monooxygenase (Photinus pyralis), P08659. purified P. pyralis luciferase, luminescence, biochemical. Potency, µM (series often up to 115 µM), actives largely listed as inhibitors. 2.5% of 76,000 active. AID 1347043, 2019; further: nearly all actives have a fitted effect of over 65% in size
#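 Inhibitors were tested against purified firefly luciferase in a biochemical, low-substrate format (both substrates at 10uM) and luminescence measured with a CCD imager.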
# HEK293 viab – GF-AFC viability counterscreen for inhibitors of alpha-synuclein gene (SNCA) expression. AID 1671193, 2021. Potency, µM (top dose mostly 57.1 µM), hits mostly cytotoxic. 0.12% of 150,000 active. HEK-293-SNCA-luc viability, GF-AFC fluorescence, 24 h; further: nearly all actives have a fitted effect of over 30% in size
#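 Cytotoxicity counterscreen: after 24 h compound treatment of genome-edited SNCA-luciferase HEK-293 cells, live-cell protease substrate GF-AFC read by fluorescence after 30 min; activity scaled between DMSO (0%) and medium-only (-100%), curves Hill-fitted.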
# HEK293 tox – Cytotoxic Profiling in HEK 293 Cell Line of Diverse Libraries Using Quantitative High-Throughput Screening | AID 1345083, 2018 | 6.6% of 94,000 active | HEK 293 viability, ATP luminescence (CellTiter-Glo), 48-72 h | Potency, µM (titrated, usually from 115 µM), hits mostly inhibitors; further: nearly all actives have a fitted effect of over 60% in size
#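 Viability of HEK 293 cells, plated at 250 cells/well, was judged by cellular ATP after compound treatment for 48 or 72 hr. Luminescence was imaged 10 min after CellTiter-Glo addition at room temperature.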
# NPR1 antag – Natriuretic polypeptide receptor (hNpr1) antagonism - Primary qHTS; Atrial natriuretic peptide receptor 1 (Homo sapiens), P16066; HEK293 hNpr1 GloSensor cGMP, ANP-stimulated luminescence; Potency, µM (series often up to 46.3 µM), usual class: inhibitors; 1.6% of 76,000 active; AID 1347048, 2019; calls by dose curve; further: nearly all actives have a fitted effect of over 60% in size
# Target sequence (P16066 whole entry, looked up): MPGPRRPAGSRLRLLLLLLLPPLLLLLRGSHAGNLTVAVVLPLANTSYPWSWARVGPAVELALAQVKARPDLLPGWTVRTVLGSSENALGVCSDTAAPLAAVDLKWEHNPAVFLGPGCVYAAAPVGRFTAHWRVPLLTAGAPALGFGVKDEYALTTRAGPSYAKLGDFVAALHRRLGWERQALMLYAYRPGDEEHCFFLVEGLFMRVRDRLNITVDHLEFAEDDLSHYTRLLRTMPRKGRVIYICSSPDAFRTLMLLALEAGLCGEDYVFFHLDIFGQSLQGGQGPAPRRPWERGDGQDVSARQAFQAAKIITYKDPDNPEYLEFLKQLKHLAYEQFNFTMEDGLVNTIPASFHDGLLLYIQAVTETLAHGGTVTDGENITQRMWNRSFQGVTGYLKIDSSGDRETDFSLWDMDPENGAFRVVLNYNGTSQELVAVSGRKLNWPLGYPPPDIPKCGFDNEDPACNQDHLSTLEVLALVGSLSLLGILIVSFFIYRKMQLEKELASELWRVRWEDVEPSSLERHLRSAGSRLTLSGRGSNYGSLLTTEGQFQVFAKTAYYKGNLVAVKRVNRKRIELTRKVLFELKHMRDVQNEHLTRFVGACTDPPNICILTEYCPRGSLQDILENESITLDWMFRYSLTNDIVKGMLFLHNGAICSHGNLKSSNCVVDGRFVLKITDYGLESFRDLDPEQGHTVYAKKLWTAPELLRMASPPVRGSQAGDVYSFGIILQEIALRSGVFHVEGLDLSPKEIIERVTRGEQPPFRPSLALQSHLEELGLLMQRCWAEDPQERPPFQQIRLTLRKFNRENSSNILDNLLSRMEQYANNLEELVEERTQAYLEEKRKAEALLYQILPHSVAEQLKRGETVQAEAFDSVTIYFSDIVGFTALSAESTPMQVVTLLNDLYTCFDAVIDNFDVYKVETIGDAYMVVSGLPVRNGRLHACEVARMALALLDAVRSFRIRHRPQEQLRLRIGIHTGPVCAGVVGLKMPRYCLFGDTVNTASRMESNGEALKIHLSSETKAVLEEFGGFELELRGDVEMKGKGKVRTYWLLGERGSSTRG
#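 HEK293 cells stably expressing human Npr1 and cGMP GloSensor pGS-40F, loaded 2 h with 2% GloSensor reagent, given compound 30 min at room temperature. Luminescence read before and 20 min after 0.1 nM hNppA.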
# SNCA expr inh – Primary qHTS assay for inhibitors of alpha-synuclein gene (SNCA) expression | 0.17% of 140,000 active | HEK-293 SNCA-luciferase knock-in, luminescence, 24 h | Potency, µM (top dose mostly 57.2 µM), actives largely listed as inhibitors | AID 1671194, 2021; further: nearly all actives have a fitted effect of over 45% in size
# Numbers stand for hits; - = inactive; ? = inconclusive; . = no result given; [ ] = another dose, or the depositor's remark. Unless noted, the call rests on the fitted dose curve; in most records, active means well fitted curve in the direction sought with a large enough effect; inconclusive means small, poorly fitted or top-dose-only effect, or another doubt; inactive means no such curve, though single readings can be large; an effect the other way counts as inactive or inconclusive.
SMILES,NIH3T3 tox,Luciferase inh,HEK293 viab,HEK293 tox,NPR1 antag,SNCA expr inh
O=C(Nc1cc(-c2ccncc2)nn1-c1ccccc1)c1cccc(Cl)c1,?,.,-,?,.,-
Cc1ccccc1N1Cc2c(NCc3ccccn3)ncnc2N(C)CC1=O,-,-,-,-,-,-
O=C(NCCc1ccccc1)C1CCN(c2nccc(Nc3ccccc3F)n2)CC1,?,.,-[12.5 µM],?,.,-
Cc1cccc(C)c1-c1cc(C(=O)NCc2ccc(C(F)(F)F)cc2)c2cnn(C)c2n1,14.1µM,.,-,22.4µM,.,-
Cc1ccc(-c2cccc(CN)c2)cc1Cl,28µM,.,?,?,.,-
Cc1ccc(CN2CCC3(CC2)OC(=O)N(Cc2ccc(O)cc2)C3(C)c2ccccc2)o1 (configuration not stated),?,-,-,?,-,-
CCC(c1cccs1)N1C(=O)[C@H]2CN(C(=O)NC)C[C@H]2C1=O (some centres not stated),-,-,?,-,-,-
CNC(=O)c1cccc(-c2ccccc2COc2ccc(CCOC)cc2)n1,-,10µM,-,?,-,-
COC(=O)[C@H](Cc1ccccc1)NC1CCN(c2cccc(NC(=O)CC3CCCC3)c2)CC1,?,-,-,40µM,?,-
COc1ccccc1Nc1ncc2c(n1)CN([S+](=O)([O-])c1ccccc1)CCN2,?,-,-,100µM,-,-
Cc1c(-c2ccc(F)cc2)[nH]c2ccc(CNC(=O)[C@@H]3CCCO3)cc12,?,35µM,-,50µM,-,-
Cc1noc(C)c1-c1cn(C)c(=O)n2cc(COc3ccc(Cl)cc3)nc12,?,-,-,?,-,?
CCCN(CC1CCOC1)C(=O)NCc1ccco1 (configuration not stated),-,-,-,-,-,-
COc1ccc(CNC(=O)C2CCN(c3nccc(Nc4ccc(OC)cc4)n3)CC2)cc1,39.8µM,.,-[12.5 µM],44.7µM,.,-
C[S+](=O)([O-])c1cccc(NC(=O)c2nnn3c2CN(Cc2cccc(Cl)c2)C(=O)CC3)c1,?,-,-,?,-,-
COc1ccc(C(=O)NCCC2CCN(C(=O)Nc3ccc(C)c(F)c3)CC2)cc1,?,3.55µM,-,-,-,-
Cc1nc(-c2ccc(F)cc2)n(CC(=O)Nc2ccc(C(F)(F)F)cc2)c(=O)c1CCO,?,-,?,?,-,?
O=C(NCc1ccccn1)c1nc2sccn2c1-c1cccc(C(F)(F)F)c1,31.6µM,.,-,?,.,-
O=C(c1cc(F)ccc1F)N1CCN(C(=O)c2nnn3c2COC(c2ccc(Cl)cc2)C3)CC1 (configuration not stated),-,-,?,35µM,?,?
COCCN1CCCCCC(O)c2cc(C(=O)NCCCN3CCCc4ccccc43)ccc21 (configuration not stated),?,-,-,39.8µM,-,-
CC(=O)N1CCN(C(=O)c2cccs2)[C@H](C(=O)N[C@@H](CC2CCCCC2)C(N)=O)C1,-,-,-,-,-,-
CC(=O)N[C@H]1C[C@@H](Cc2cc(CN3CCCCC3)on2)C1(C)C,?,-,-,-,-,-
C[S+](=O)([O-])NCCn1ccc2cc(OC3CCN(C(=O)C4CCCC4)CC3)cnc21,100µM,-,-,?,-,-
Cc1ncoc1C(=O)N1CC[C@H]2C(=O)NCCCCCCN(Cc3ccncc3)[C@@H]2C1,-,-,-,-,-,?
CCC(CC)n1c(=O)n(Cc2ccc(C(=O)N(C)C)o2)c2cc(C(=O)O)cnc21,-,-,-,-,-,-
SMILES,NIH3T3 tox,Luciferase inh,HEK293 viab,HEK293 tox,NPR1 antag,SNCA expr inh
Cc1ccc(C2Cn3cnc(C(=O)N4CCC(C(=O)NCc5ccccc5)CC4)c3CO2)cc1 (configuration not stated),-,40µM,-,?,-,-
COCC(=O)NC[C@H]1CCN(Cc2ccc(OC)cc2)C[C@H]1N(C)C,-,-,-[12.5 µM],-,-,?
O=C(NC1CCN(Cc2ccc(-c3ccsc3)cc2)C1)c1ccc(F)cc1 (configuration not stated),?,.,-,?,.,-
O=C(NCCc1ccc(F)cc1)C1CCN(Cc2ccccc2-c2ccccc2F)CC1,35µM,.,.,28µM,.,.
Fc1ccc(N2CCN(c3nc(-c4ccccc4F)no3)CC2)cc1,-,?,?,-,?,-
O=C(CCc1c[nH]c2ccccc12)N1CCC(Cc2nc(-c3ccncc3)n[nH]2)CC1,?,.,-,-,.,-
Cc1ccc(-c2cccc(CN3CCCC3C(=O)N3CCC(C#N)CC3)c2)cc1Cl (configuration not stated),32µM,.,.,40µM,.,.
O=C(c1ccccc1F)N1CCN(C(=O)c2nnn3c2COC(c2ccccc2)C3)CC1 (configuration not stated),-,-,-,?,-,?
O=C(c1ccc(Cl)cc1)N1CCC2(CC1)CC(c1cccc(C(F)(F)F)c1)=NO2,?,.,.,32µM,.,.
CCn1c(Cn2ccnc2)nnc1C1CCN(C(=O)C(C)(C)OC)CC1,-,-,-,-,-,-
Cc1cc(C)n(CCc2c(-c3ccccc3)ncn2CCCc2cccnc2)n1,50µM,-,-,-,-,-
Cc1ccc(OC2(C(=O)NCC3COc4ccccc4O3)CCNCC2)cc1 (configuration not stated),31.6µM,-,-,35.5µM,-,-
Cc1nc(CC(=O)NCc2ccc3[nH]c(-c4ccc(F)cc4)c(C)c3c2)cs1,?,35µM,-,?,?,-
CN(Cc1ccc(-c2ccccc2)cc1)Cc1cccn1C,?,-,-,?,-,-
O=C(NCCCc1ccccc1)C1CCCN(c2nccc(Nc3ccccc3F)n2)C1 (configuration not stated),31.6µM,.,-[12.5 µM],?,.,-
CC(C)NC(=O)NCc1nnc2n1C(C(=O)N1CCN(c3ncccn3)CC1)CC2 (configuration not stated),-,.,-,-,.,-
COc1ccccc1-c1cccc(CN2CCC(NC(=O)C3CC3)CC2)c1,?,.,-,?,.,-
